Reference: PubChem BioAssay (NCATS)
Several values for one entry are separate records, joined by “and”; a condition that tells them apart may be missing. Identical values can stand only once. Inconclusive results are not listed. Entries that show only a call come without a potency. Activity calls are given as the source filed them. Unless noted, calls follow the shape of the dose curve; as a rule, active = well fitted curve in the direction sought with a large enough effect; inconclusive = small, poorly fitted or top-dose-only effect, or another doubt; inactive = no such curve, though single readings can be large; an effect the other way counts as inactive or inconclusive.

How the values were obtained:
[1] = target: N-terminal Xaa-Pro-Lys N-methyltransferase 1 (Homo sapiens) (UniProt Q9BV86); experiment: Confirmatory qHTS for Inhibitors of N-terminal methyltransferase 1 (NTMT1): MTaseGlo Assay (AID 1645874);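 also: luminescence from SAH made as NTMT1 methylates SPKRIA peptide using SAM; series mostly up to about 100 µM; nearly all actives have a fitted effect of over 65% in size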
Sequence of N-terminal Xaa-Pro-Lys N-methyltransferase 1 (Homo sapiens) (Q9BV86 whole entry, looked up): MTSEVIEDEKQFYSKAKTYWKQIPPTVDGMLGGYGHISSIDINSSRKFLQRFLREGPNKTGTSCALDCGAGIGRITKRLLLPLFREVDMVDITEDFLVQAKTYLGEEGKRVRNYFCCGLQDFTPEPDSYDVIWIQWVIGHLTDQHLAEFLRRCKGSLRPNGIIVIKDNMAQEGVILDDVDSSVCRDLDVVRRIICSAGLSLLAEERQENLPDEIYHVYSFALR
Summary of the method: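 Compounds are incubated with 125 nM NTMT1 and 100 uM SAM for 15 min before the SPKRIA peptide (1 uM) starts a 30 min room-temperature methylation. SAH is measured by coupled luciferase luminescence and curves fitted to a Hill equation.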

[2] = Primary qHTS for inhibitors of nuclear receptor binding SET domain protein 2 (NSD2) in an isogenic RCH-ACV NSD2 p.E1099K mutant (9B) (AID 1645876); also: nearly all actives have a fitted effect of over 70% in size; also: potency is read from the fitted curve at half-maximal effect
[3] = Primary qHTS for inhibitors of nuclear receptor binding SET domain protein 2 (NSD2) in an RCH-ACV wild type WT cells (2C) (AID 1645877); also: nearly all actives have a fitted effect of over 70% in size; also: potency is read from the fitted curve at half-maximal effect
[4] = target: Cytochrome P450 2C9 (Homo sapiens) (UniProt P11712); experiment: Cytochrome P450 family 2 subfamily C member 9 (CYP2C9) small molecule antagonists: luciferase biochemical (cell-free) qHTS assay (AID 1645842; active = well fitted curve in the direction sought with a large enough effect in the repeat runs; an effect the other way counts as inactive or inconclusive; also: nearly all actives have a fitted effect of over 55% in size; also: potency is read from the fitted curve at half-maximal effect)
Sequence of Cytochrome P450 2C9 (Homo sapiens) (P11712 whole entry, looked up): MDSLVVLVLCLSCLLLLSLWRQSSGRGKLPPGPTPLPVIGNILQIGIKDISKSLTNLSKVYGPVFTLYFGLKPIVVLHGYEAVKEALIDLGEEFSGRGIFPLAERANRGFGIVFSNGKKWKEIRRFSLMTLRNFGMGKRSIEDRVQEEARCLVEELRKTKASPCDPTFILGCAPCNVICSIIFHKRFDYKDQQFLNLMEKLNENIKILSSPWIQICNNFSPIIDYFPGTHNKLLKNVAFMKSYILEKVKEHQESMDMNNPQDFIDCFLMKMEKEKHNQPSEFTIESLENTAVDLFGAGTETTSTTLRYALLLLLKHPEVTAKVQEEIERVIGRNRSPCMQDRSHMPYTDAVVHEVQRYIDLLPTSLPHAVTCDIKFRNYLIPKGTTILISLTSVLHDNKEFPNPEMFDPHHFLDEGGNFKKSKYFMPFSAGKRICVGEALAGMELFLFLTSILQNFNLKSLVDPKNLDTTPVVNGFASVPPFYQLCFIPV
Summary of the method: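 Luminescence, after 20 min with luciferin detection reagent, reflected CYP2C9 turnover during a 1 h NADPH-driven reaction at 37C. Enzyme-substrate mix contained 0.4% bovine serum albumin and was preincubated with compound 10 min at room temperature.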

[5] = target: Catechol O-methyltransferase (Homo sapiens) (UniProt P21964); experiment: Confirmatory Screen for Target Class Profiling of Small Molecule Inhibitors of Methyltransferases (AID 1745852); details: MTase-Glo luminescence, SAH detection, recombinant enzyme; measured here: COMT max response; stronger effect = lower value
Sequence of Catechol O-methyltransferase (Homo sapiens) (P21964 whole entry, looked up): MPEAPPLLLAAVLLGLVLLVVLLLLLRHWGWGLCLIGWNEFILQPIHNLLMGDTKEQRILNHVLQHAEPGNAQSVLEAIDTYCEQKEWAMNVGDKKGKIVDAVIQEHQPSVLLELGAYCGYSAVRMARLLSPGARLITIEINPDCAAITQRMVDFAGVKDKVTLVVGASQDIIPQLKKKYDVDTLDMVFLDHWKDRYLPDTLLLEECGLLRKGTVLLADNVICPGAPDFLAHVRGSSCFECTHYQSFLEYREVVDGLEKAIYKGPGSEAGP

Q: Which Potency [1] does the source give for `Cc1cnc(Nc2ccc(F)cc2Cl)nc1-c1c[nH]c(C(=O)NC(CO)c2cccc(Cl)c2)c1` (configuration not stated) here?
A: inactive

Q: What about the Potency [2] of the same compound?
A: 8.33 µM (active)

Q: And the Potency [3]?
A: 2.3 µM (active)

Q: For `NC(=O)c1cccc(-c2cc(OC(=O)NC3CCCCC3)ccc2O)c1`, which Potency [1] is on record?
A: inactive

Q: Which results are given for `COc1ccccc1NC(=O)OCC1CCN(C(=O)OC(C)(C)C)CC1`?
A: Potency [4]: inactive; Potency [2]: inactive; Potency [3]: inactive

Q: For `COc1ccc2cc(C(C)C(=O)Oc3ccc(C(N)=S)cc3)ccc2c1` (configuration not stated), which Potency [4] is on record?
A: 21.3 µM (active)

Q: And the Potency [2]?
A: inactive

Q: What about the Potency [3] of the same compound?
A: inactive

Q: Which Potency [2] does the source give for `CC1=C(/C=C/C(C)=C\C=C\C(C)=C/C(=O)O)C(C)(C)CCC1` here?
A: inactive

Q: Which Potency [2] does the source give for `CO[C@H]1/C=C/[C@@](C)(O)/C=C/C(=O)O[C@H](C)[C@@H](C)CC/C=C/1C` here?
A: 14.2 µM (active)

Q: With `NC[C@@](O)(c1ccc(Cl)cc1)c1ccc(-c2cn[nH]c2)cc1` as the compound, how does the Potency [4] read?
A: 1.2 µM (active)

Q: What about the Potency [2] of the same compound?
A: 6.49 µM (active) and 5.25 µM (active)

Q: What about the Potency [3] of the same compound?
A: 4.59 µM (active) and 4.68 µM (active)

Q: What about the activity [5] of the same compound?
A: 1.95%

Q: For `CC(C)NCC(C(=O)N1CCN(c2ncnc3c2C(C)CC3O)CC1)c1ccc(Cl)cc1` (configuration not stated), which Potency [4] is on record?
A: inactive

Q: What about the Potency [2] of the same compound?
A: 1.83 µM (active)

Q: And the Potency [3]?
A: 2.3 µM (active)

Q: For `C/C=C/c1ccc2oc(-c3ccc(O)c(OC)c3)c(C)c2c1`, which Potency [1] is on record?
A: inactive

Q: What about the Potency [2] of the same compound?
A: 14.5 µM (active)

Q: And the Potency [3]?
A: 16.3 µM (active)

Q: With `CC1(C)CCC[C@]2(C)[C@H]3CC(=O)O[C@]3(C)CC[C@@H]12` as the compound, how does the Potency [2] read?
A: inactive

Q: Which Potency [4] does the source give for `COc1cc(OC)cc(C(=O)Nc2ccc(Cl)c(-c3nc4ccc(N(C)C)cc4[nH]3)c2)c1` here?
A: 1.69 µM (active)

Q: What about the activity [5] of the same compound?
A: -4.1%

Q: Which Potency [2] does the source give for `Nc1ncnc2c([C@@H]3N[C@H](CO)[C@@H](O)[C@H]3O)c[nH]c12` here?
A: inactive

Q: Which results are given for `CC(C)CC1NC(=O)C2CC3(O)c4ccccc4NC3N2C1=O` (configuration not stated)?
A: Potency [2]: inactive; Potency [3]: inactive

Q: What does the source list for `COc1c2c(c(C)c3c1C(=O)OC3)OC1(C)CC(O)C34OC(OC)(OC3(C)C)C(O)CC4(C)C1C2` (configuration not stated)?
A: Potency [2]: inactive; Potency [3]: inactive

Q: For `CC1=CC2/C=C(\C)CC[C@@H](O)[C@@H](O)[C@@H]3O[C@@H]3C(=O)[C@]23C(=O)N[C@@H](CC(C)C)[C@@H]3[C@@H]1C` (some centres not stated), which Potency [2] is on record?
A: inactive

Q: What about the Potency [3] of the same compound?
A: inactive
